# Data reported in PubChem BioAssay AID652104 (National Center for Advancing Translational Sciences (NCATS), 2013).
# About 7,200 (1.8%) of roughly 410,000 compounds were called active. Not shown: some 7% with an inconclusive outcome. The full list was thinned out, with actives kept by preference. A number with no mark means an inactive call. The call rests on the fitted dose curve; in most records, active means well fitted activation curve with a large enough effect; inconclusive means small, poorly fitted or top-dose-only effect, or another doubt; inactive means no such curve, though single readings can be large or run the other way.
# Assay: qHTS of TDP-43 Inhibitors; further: nearly all actives have a fitted effect of over 50% in size; on growth rescue (activation): % of control where 0% means no effect
# Settings: TDP-43 expressing yeast growth rescue, BacTiter-Glo, 24 h; series mostly up to 46.1 µM; growth rescue (activation): at the top concentration
# In short: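 Readout is BacTiter-Glo luminescence of cell growth, so inhibitors register as activators. TDP-43-expressing yeast at OD600=0.02 in galactose medium, after raffinose pregrowth to mid-log, were incubated with compound for 24 hr at 30 deg C.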
# Potency means the concentration at half of the fitted maximal effect.
SMILES,growth rescue (activation),Potency
S=c1[nH]nc(NCCc2ccccc2)s1,-8.25% [at 0.397 µM],
CCOC(=O)c1c(C)[nH]c(C)c1S(=O)(=O)NCC(=O)NCc1cccc(C)c1,-15.8%,
COc1cc(C(=O)NC(=S)NCc2ccco2)cc(OC)c1OC,-2.12%,
CCCn1c2ccccc2c2cnn(CC(=O)NCCCOC(C)C)c(=O)c21,15.2%,
Cc1ccc(-c2nc(Cn3c(=O)cc(-c4ccccc4)c4c(C)nn(C)c43)c(C)o2)cc1,11.8%,
CCc1ccc(NC(=O)CN2CCSc3ccc(S(=O)(=O)N4CCCC4)cc32)cc1,15.8%,
Cc1oc(-c2ccccc2)nc1Cn1c(SCc2cccc(C(F)(F)F)c2)nc2cccnc21,,20 µM (active)
COc1ccc(-c2cc(C(=O)N(C)Cc3ccccc3)c3ccccc3n2)cc1,,14.1 µM (active)
C=C(Br)Cn1c(CCCC)nc2ccccc21,7.28%,
Cc1cc(C=O)c(C)n1-c1ccc(NC2CCCCC2)c([N+](=O)[O-])c1,,35.5 µM (active)
Cn1nc(-c2ccc(Cl)cc2)c2cc(C(=O)NCc3ccco3)sc21,19.9%,
CCOc1ccc(C(=O)NC2CCN(CC(=O)NCc3cccs3)CC2)cc1,-6.15%,
CCCCN(C(=O)CSCC(=O)Nc1ccc(OC)cc1)c1c(N)n(CCC)c(=O)[nH]c1=O,13.8%,
CCC(=O)N1N=C(c2ccc(OC)cc2)CC1c1cn(-c2ccccc2)nc1-c1cccs1 (stereo not drawn),-13%,
CCCCn1c(=S)[nH]c2ccccc2c1=O,,14.1 µM (active)
CCOC(=O)c1cc2c(=O)n3ccccc3nc2n(CC2CCCO2)c1=NC(=O)c1ccccc1Br (stereo not drawn),20.8%,
COc1ccc(S(=O)(=O)c2c(Nc3ccc(C)cc3)sc(C(=O)c3ccc(C)cc3)c2N)cc1,12.2%,
CCCC(=O)Nc1cc2nn(-c3ccccc3)nc2cc1C,20.7%,
CC(C)(C)OC(=O)N1CCC(c2c(C(=O)N3CCc4ccccc4C3)cnn2-c2ccc(F)cc2)CC1,3.82%,
CC(=O)Nc1ccc(-c2ccnc3c2CC(C(=O)NC(C)C)O3)cc1 (stereo not drawn),22.5%,
CCCn1c2ccccc2c2cnn(CC(=O)N(CC)c3cc(C)ccc3C)c(=O)c21,-19.8%,
CC(C)c1ccc(Cn2c(COc3ccccc3)nc3ccccc32)cc1,-4.54%,
Cc1ccc2nc(-c3ccccc3)c(CC3CCCCC3)n2c1,0%,
CCc1ccc(Nc2n[n+](-c3ccccc3)c(-c3cccc(Cl)c3Cl)s2)cc1,,35.5 µM (active)
CC(C)Oc1ccc(CNC(=O)C2CCN(c3nc4ccccc4n(C)c3=O)CC2)cc1,2.78%,

SMILES,growth rescue (activation),Potency
O=C(NNC1CC(=O)N(c2cccc(Cl)c2)C1=O)c1cccnc1 (stereo not drawn),-2.69%,
N/C(=N\OC(=O)CCc1ccccc1)c1cccnc1,8.83%,
CCCCN1C(=O)c2[nH]nc(-c3ccccc3O)c2C1c1cccc(OCc2ccccc2)c1 (stereo not drawn),0%,
COc1ccc(CNC(=O)c2cc3c(=O)[nH]c4ccccc4c3s2)cc1,9.68%,
Cc1cccc(N2CCN(C(=O)CCSCc3ccccc3F)CC2)c1C,,20 µM (active)
CCOC(=O)C1CCN(CCC(=O)Nc2cccc(C)c2)CC1,7.09%,
CCCc1cc(=O)n2[nH]c(NCc3ccc(CC)cc3)nc2n1,7.91%,
CCn1c2ccccc2c2cc(CC(N)=O)ccc21,7.64%,
COc1ccc(N(CC(=O)NC(C)(C)C)C(=O)c2ccco2)cc1,11.1%,
COc1ccc2c(C)c(CCC(=O)NCc3ccc(OC)c(OC)c3)c(=O)oc2c1,5.65%,
Cc1cccc(OCCSc2nc3ccc(NC(=O)COc4ccccc4C)cc3s2)c1,-10.4%,
O=C(COC(=O)c1ccc(Cl)nc1)NCc1cccs1,16.7%,
Cc1ccc2ncc(C(=O)Nc3ccc(OC(F)(F)F)cc3)c(=O)n2c1,0.45%,
C=CCSc1nnc(Cn2c(=O)sc3ccccc32)n1C,9.94%,
CC(C)(C)c1ccc(OCC(=O)N2CCC(c3nc4ccccc4s3)CC2)cc1,20.2%,
COC(=O)c1ccccc1NC(=O)c1cnn(-c2ccc(F)cc2)c1-n1cccc1,0%,
CCOC(=O)c1c(SCC(=O)Nc2cccc(C)c2C)nc(=O)[nH]c1C,5.54%,
O=C(O)c1ccccc1CSc1nc2ccccc2s1,,12.6 µM (active)
Cc1cccc(CCNS(=O)(=O)c2ccc(S(=O)(=O)NC3CCCC3)cc2)c1,-9.75%,
CCCCN1CC(c2nc3ccccc3n2CCCCOc2ccc(C)cc2C)CC1=O (stereo not drawn),-86.6%,
CN1CCN(Cc2c(C(=O)N3CCc4ccccc4C3)nc3ccc(Cl)cn23)CC1,5.77%,
Cc1ccc(C2C=C(c3ccc(Cl)cc3)Nc3nc(NC(=O)CCC(=O)O)nn32)cc1 (stereo not drawn),14.3%,
Cn1c(SCC(=O)NC2CCCCC2)nnc1-c1cc2ccccc2o1,-2.43%,
Cc1cc2nc(C(F)(F)F)cc(-c3cccs3)n2n1,7.65%,
O=C(Nc1ccccc1C(F)(F)F)c1cc(-c2ccc(O)cc2)on1,,12.6 µM (active)

SMILES,growth rescue (activation),Potency
O=C(Nc1ccc(OC(F)(F)F)cc1)c1cc2c(=O)n3ccccc3nc2s1,7.86%,
CCOc1ccccc1NC(=O)c1ccc2c(c1)CCN2S(=O)(=O)c1ccc(C)cc1,-0.207%,
CCOC(=O)c1ccc(NC(=O)Cn2c(=O)cc(C)c3c(C)nn(-c4cccc(F)c4)c32)cc1,-3.59%,
NS(=O)(=O)c1ccc(NC(=O)C(=O)Nc2ccc3nc4n(c(=O)c3c2)CCCCC4)cc1,13.4%,
CCOc1ccc(/C=C(\C#N)c2nc3ccccc3c(=O)[nH]2)cc1OC,29%,
CCOC(=O)c1ccc(NC(=O)CCS(=O)(=O)c2ccc3c(c2)oc(=O)n3C)cc1,21.4%,
CCC(C(=O)Nc1cccc(Cl)c1C)n1nc(-c2ccc(C)cc2)ccc1=O (stereo not drawn),19.3%,
COC(=O)CNC(c1ccccc1Cl)c1cc(Br)ccc1NC(=O)CCN1CCOCC1 (stereo not drawn),,17.8 µM (active)
Cc1cccc(NC(=O)CSc2nnc(CNC(=O)c3cccc(C)c3)n2-c2ccccc2)c1,-2.58%,
COc1ccccc1NC(=O)c1cc(S(=O)(=O)NCCc2ccccc2)ccc1F,26%,
O=c1cc(-c2ccccc2)n2c(SCc3ccccc3)nnc2[nH]1,19%,
CCOC(=O)N1CCN(c2cc(C)c([N+](=O)[O-])cc2F)CC1,18.9%,
COc1ccc(NC(=O)C2Cc3c(-c4cccc(NC(C)=O)c4)ccnc3O2)cc1OC (stereo not drawn),10.1%,
O=C(NCCCc1ccccc1)c1ccc2c(c1)sc1nc(-c3ccc(F)cc3)cn12,1.87%,
COCCN(Cc1ccco1)C(=O)Cn1ncc2c([nH]c3ccccc32)c1=O,13%,
COc1ccccc1-c1cc2nc(C)c(CCC(=O)O)c(C)n2n1,12.8%,
COc1cccc(C(=O)Nc2c3c(nn2-c2cccc(C)c2C)CS(=O)(=O)C3)c1OC,-20.6%,
O=C(O)c1c(CNCc2cccc(F)c2)c2ccccc2n1Cc1ccccc1,24.3%,
CCCCN(C)c1nnc(NC(=O)Nc2ccc(Br)c(C)c2)s1,22.1% [at 9.22 µM],
CCc1ccc(NC(=O)c2nn(-c3ccc(C)cc3)c(=O)n(C)c2=O)cc1,19% [at 9.22 µM],
CCCCN(CC)CCCNC(=O)c1nn(C)c2c1CSc1ccccc1-2,10.8%,
C=Cc1ccc(Cn2c(C(=O)O)c(CNC3CCCC3)c3ccc(C)cc32)cc1,19.4%,
Cc1cc(NC(=O)CSCc2nc(-c3cccc(Cl)c3)oc2C)no1,-9.69%,
COc1ccc(-n2c(C)csc2=S)cc1,14.9%,
Cc1ccc(NC(=O)CSc2nc3c(c(=O)[nH]2)CN(Cc2ccc4c(c2)OCO4)CC3)cc1C,-5.01%,

SMILES,growth rescue (activation),Potency
Cc1nn(-c2ccccc2)c(-n2cccc2)c1C(=O)O,2.82%,
Cc1cc(C)c(NC(=O)c2cc3sc(Cl)cc3n2C)c(C)c1,3.84%,
O=C(c1cccc2ccccc12)N1CCN(c2ccccc2F)CC1,,12.6 µM (active)
O=C(Cc1ccc(Cl)cc1)Nc1ccc2nn(-c3ccc(Cl)cc3)nc2c1,5.59%,
CCOc1ccc(N(CC)S(=O)(=O)N2CCCC(C(=O)Nc3ccc(C(C)=O)cc3)C2)cc1 (stereo not drawn),2.83%,
COc1ccccc1C1=CC(=O)C[C@H](c2ccc(F)cc2)C1,,15.8 µM (active)
CCCCc1ccc(NC(=O)NCc2cccnc2)cc1,6.28%,
COc1cccc(N2CCN(C(=O)CCCCCn3c(=O)[nH]c4ccccc4c3=O)CC2)c1,13%,
COc1ccc(NC(=O)N2CCCC(c3nc(-c4ccc(F)cc4)no3)C2)cc1 (stereo not drawn),-8.68%,
Cc1cccc(C)c1NC(=O)C(Cl)C(=O)c1ccccc1 (stereo not drawn),,3.98 µM (active)
COc1ccccc1CNC(=O)c1cc(-c2cc(Cl)ccc2C)n[nH]1,23.4%,
c1ccc(Cc2c(-c3ccco3)nc3c4ccccc4ccn23)cc1,,35.5 µM (active)
CCCN1C(=O)C(O)(CC(=O)c2ccc(CC)cc2)c2cc(Br)ccc21 (stereo not drawn),,25.1 µM (active)
CN(C(=O)c1cc2c(=O)n3ccccc3nc2s1)C1CCCCC1,,14.1 µM (active)
Cc1ccccc1C(CC(=O)c1cccs1)C(C#N)C#N (stereo not drawn),,17.8 µM (active)
Cc1onc(-c2ccccc2)c1C(=O)N1CCN(S(=O)(=O)c2ccccc2C(F)(F)F)CC1,,15.8 µM (active)
Cc1cc(NC(=O)c2ccc(-c3ccc(Cl)cc3)o2)cc(-c2nc3ncccc3o2)c1O,12.2%,
O=C(N/N=C/c1cccc(OCc2ccccc2)c1)c1ccc(Br)o1,,11.2 µM (active)
Cc1ccccc1-n1nnnc1SCCCC(=O)c1ccc(F)cc1,,35.5 µM (active)
Cc1nn(-c2ccccc2)c(Cl)c1C(=O)Nc1ccccc1,,11.2 µM (active)
Cc1ccc2oc3c(c(=O)c2c1)C(c1ccc(O)cc1)N(Cc1ccc2c(c1)OCO2)C3=O (stereo not drawn),-1.95%,
O=C(c1ccc2c(c1)N(Cc1ccccc1F)C(=O)c1ccccc1S2(=O)=O)N1CCOCC1,-5.9%,
C[n+]1ccc(/C=C/c2c[nH]c3ccccc23)cc1,-10.3%,
